Reference: PubChem BioAssay (EPA / NIEHS)
The source made the active and inactive calls. Rule for the calls: active = hit-call score of the fitted dose curve at least 0.9, where 1 is the maximum; inactive = score below 0.9.

The molecules below were run against Signal transducer and activator of transcription 3 (Homo sapiens) (UniProt P40763) (assay: ATG_STAT3_CIS: Attagene CIS-FACTORIAL HepG2 Assay for human Signal Transducer and Activator of Transcription 3 (STAT3) (AID 2282963)). Details: HepG2, Attagene cis-factorial STAT3 reporter transcription; actives raise or lower the signal.
Description: ATG_CIS is a cell-based, multiplexed-readout assay that uses HepG2, a human liver cell line, with measurements taken at 24 hours after chemical dosing in a 24-well plate.ATG_STAT3_CIS is one of 52 assay component(s) measured or calculated from the ATG_CIS assay. It is designed to make measurements of mRNA induction, a form of inducible reporter, as detected with fluorescence intensity signals by Reverse transcription polymerase chain reaction (RT-PCR) and Capillary electrophoresis technology.Data from the assay component ATG_STAT3_CIS was analyzed into 1 assay endpoint. This assay endpoint, ATG_STAT3_CIS, was analyzed with bidirectional fitting relative to DMSO as the negative control and baseline of activity. Using a type of inducible reporter, measures of mRNA for gain or loss-of-signal activity can be used to understand the reporter gene at the transcription factor-level as they relate to the gene STAT3. Furthermore, this assay endpoint can be referred to as a primary readout, because this assay has produced multiple assay endpoints where this one serves a reporter gene function. To generalize the intended target to other relatable targets, this assay endpoint is annotated to the dna binding intended target family, where the subfamily is stat protein.
Human liver HepG2 cells are transiently transfected with multiple reporter transcription units (MRTUs) in 6-well plates using FuGene 6 reagent (Roche; 3 ml FuGene/1 mg DNA). The MRTU constructs are regulated by a cis-regulating element (promoter). […] A major difference between the CIS and TRANS system is that in CIS activities of endogenous TFs are measured, whereas the TRANS assay evaluates changes in activities of exogenous, chimeric NR-Gal4 proteins. […] At the end of 24 hour incubation, total RNA was isolated using TriZol reagent (Invitrogen). The isolated RNA is then reverse-transcribed using oligo(dT) primer and Mo-MLV reverse transcriptase (Invitrogen) with DNAse I (Ambion) treatment for 30 min. The one-tenth of the produced cDNA was amplified by PCR using Taq DNA polymerase (Invitrogen) and two reporter sequence-specific primers. The PCR products were fluorescently labeled by primer extension with 6-arboxyfluorescein (6-FAM) 5'-labeled reporter sequence-specific primer (2 min at 95 C, 20 s at 68 C and 10 min at 72 C) and these products were digested with 5U of HpaI (New England Biolabs) for 2h at 37 C. The fragments were purified using Qiaquick PCR columns (Qiagen), analyzed on an ABI 3130xL genetic analyzer (Applied Biosystems) with peak positions identified by using a set of X-rhodamine (ROX)-labeled MapMarker1000 molecular weight standards (BioVentures). The raw capillary electrophoresis data was processed using Attagraph software (Attagene).

Chain of Signal transducer and activator of transcription 3 (Homo sapiens) (P40763 whole entry, looked up): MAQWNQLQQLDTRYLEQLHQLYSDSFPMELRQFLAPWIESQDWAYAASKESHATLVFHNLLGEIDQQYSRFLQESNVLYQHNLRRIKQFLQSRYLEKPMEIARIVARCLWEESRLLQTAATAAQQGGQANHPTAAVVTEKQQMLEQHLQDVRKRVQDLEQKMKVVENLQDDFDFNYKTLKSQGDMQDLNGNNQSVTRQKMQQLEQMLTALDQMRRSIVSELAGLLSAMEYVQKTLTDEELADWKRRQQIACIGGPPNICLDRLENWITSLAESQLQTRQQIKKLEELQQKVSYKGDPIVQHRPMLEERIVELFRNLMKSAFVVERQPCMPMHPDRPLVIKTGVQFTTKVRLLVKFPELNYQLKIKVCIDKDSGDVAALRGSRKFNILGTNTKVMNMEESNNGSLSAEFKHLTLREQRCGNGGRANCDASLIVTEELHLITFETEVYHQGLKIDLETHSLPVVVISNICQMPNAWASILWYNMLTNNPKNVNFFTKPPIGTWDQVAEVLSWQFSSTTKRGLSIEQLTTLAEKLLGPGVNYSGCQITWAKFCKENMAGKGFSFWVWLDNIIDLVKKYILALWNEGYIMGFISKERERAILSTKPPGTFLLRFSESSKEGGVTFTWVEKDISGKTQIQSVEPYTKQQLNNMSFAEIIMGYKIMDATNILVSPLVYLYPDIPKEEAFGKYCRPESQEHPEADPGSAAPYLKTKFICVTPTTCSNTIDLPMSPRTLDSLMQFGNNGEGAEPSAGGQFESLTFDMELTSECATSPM

outcome, inactive:
C=C(C)C1CC=C(C)C(=O)C1 (stereo not given)
CC=Cc1ccc(OC)c(OC)c1
O=C(O)CCCCCCCCCCCC(=O)O
CS(=O)(=O)c1ccc(C2=C(c3ccccc3)C(=O)OC2)cc1
CCCCOC(=O)CCCCCCCC(=O)OCCCC
CC1(C)O[C@@H]2C[C@H]3[C@@H]4CCC5=CC(=O)C=C[C@]5(C)[C@@]4(F)[C@@H](O)C[C@]3(C)[C@]2(C(=O)CO)O1
CCCCCCC(CO)CCCC (stereo not given)
COC(CC(C)CCCC(C)(C)O)OC (stereo not given)
CCCCCCCC/C=C\CCCCCCCC(=O)OCC
O=CN1CCOCC1
CC(=O)c1c(C)c([N+](=O)[O-])c(C(C)(C)C)c([N+](=O)[O-])c1C
CC1C2CC(CC2C2CCCC(O)C2)C1(C)C (stereo not given)
N#Cc1cscn1
CCCC(=O)c1ccccc1
CC(Oc1cc(Cl)ccc1Cl)C(=O)O (stereo not given)
CCOC(=O)[C@@H](C)Oc1ccc(Oc2nc3ccc(Cl)cc3o2)cc1
N#Cc1ccc(CC(=O)c2cccc(C(F)(F)F)c2)cc1
COC(=O)C=C(C)CCC=C(C)C
CCOC(=O)C(C#N)=C(c1ccccc1)c1ccccc1
CCOc1ccc(NC(=O)CC(C)=O)cc1
CCCC(C)C(O)CC (stereo not given)
c1ccc2[nH]cnc2c1
CC(=O)C(C)O (stereo not given)
COc1ccc(COC(C)=O)cc1
COS(=O)(=O)O
Cc1cc(CCC(=O)OCCOCCOCCOC(=O)CCc2cc(C)c(O)c(C(C)(C)C)c2)cc(C(C)(C)C)c1O
O=C(c1ccccc1)C(O)c1ccccc1 (stereo not given)
Cc1ccc(-c2ccccc2)cc1
C=C1C[C@]23C[C@@]1(O)CC[C@H]2[C@@]12C=C[C@H](O)[C@@](C)(C(=O)O1)[C@H]2[C@@H]3C(=O)O
CCCC(=O)OC(C)(C)Cc1ccccc1
C=CC(=O)OCCC#N
CN1C(=O)c2ccccc2C1=O
CCCCN(CCCC)C(=O)N(CCCC)CCCC
CCOC(=O)C1OC1c1ccccc1 (stereo not given)
CC1(C)C2=CCCC(C)(C)[C@]23CC[C@H]1C3
Nc1ccc(NCCO)c([N+](=O)[O-])c1
Nc1c(Cl)cc(Cl)cc1[N+](=O)[O-]
CCCCCC(C)=O
Nc1ccc2cc(S(=O)(=O)O)cc(O)c2c1N=Nc1ccccc1C(F)(F)F
Cc1c(Cl)cccc1[N+](=O)[O-]
